Here are results for 107 sequences from PubChem BioAssay AID1508600 (Functional Genomics Laboratory (NCATS/FGL), 2020).

In all, about 53,000 sequences went through this assay and about 3,700 (7%) were called active. Only a selection was taken, and actives are over-represented in it overall. Unmarked numbers belong to inactive results.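 How the source made its calls: active means gene knockdowns whose robust z-score for IL-1 alpha signal is at least 2 or at most -2, so actives lie on both sides; inactive means the rest.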

A short description of the assay: Components of the Cytosolic LPS Sensing Pathway: Gene Identification via Genome-wide siRNA Screen. The conditions noted are these: RAW264.7 macrophages, IL-1a HTRF, actives lie on both sides, screened at 100 nM (by protocol), cells primed 5 h with Pam3CSK4 first. The text has this: Non-canonical inflammasome activation by cytosolic LPS is a critical component of the host response to Gram-negative bacterial infection, however we lack a comprehensive understanding of the cellular processes that control this pathway. Here we describe a genome-wide siRNA screen to identify genes regulating the mouse macrophage IL-1 alpha response to cytosolic LPS.
RAW264.7 cells were maintained in complete DMEM media, comprising DMEM with 4.5 g/L glucose, 10% FBS (Gemini Bio-Products, West Sacramento, CA), 2 mM Glutamine (Lonza) and 20 mM HEPES (Lonza), hereafter complete DMEM.
The RNAi screen was conducted in 384-well format using the Ambion Silencer Mouse Genome siRNA Library (#4391425), which consists of three unique, nonoverlapping, nonpooled siRNAs for each of 17,000 gene targets. siRNA reagents ([…]) were stamped into 384-well white flat-bottom microplates (Corning, 3570) using a Velocity11 VPrep liquid handling system (Agilent) integrated into a BioCel robotic platform (Agilent) in columns 1-22, leaving columns 23-24 empty for negative (Ambion, Negative control #1) and positive (mouse Casp4) controls, respectively. The median value of each plate's negative control column was used to normalize sample wells, and the positive control was used to assess transfection efficiency and assay performance.
Lipofectamine RNAiMAX Transfection Reagent ([…]; Invitrogen) was added in […] serum-free, antibiotic-free media to plate wells using a Thermo Scientific Matrix WellMate and Microplate Stacker. Plates were incubated for 45 min at room temperature to allow for the sufficient formation of siRNA-lipid complexes. Cells were seeded at a density of 1x10^4 cells per well in 20 microL media containing 20% (vol/vol) FBS without antibiotics. The final concentration of siRNA in each well was 100 nM. Cells were cultured for 48h at 37 degrees C in 5% CO2 before addition of […] of TLR ligand Pam3CSK4 for 5 hours. The medium was then removed, replaced with […] growth media and cell were transfected with […] of LipidA and TransIT-TKO (Mirus) for 24 hour. At the end of the LipidA treatment, […] of supernatant was transferred to a 384 Greiner Bio-one non-binding low volume plate and […] of IL-1a HTRF reagent (Cisbio, 62MIL1APEH) was added and incubated at room temperature overnight. The plates were read on an EnVision plate reader (PerkinElmer). Cell viability was measured by adding 20ul Cell Titer Glo to the original plate and running a luminescence read on the EnVision. The quantified IL-1a signal for each siRNA gene-targeted well was divided by the median of the negative control wells and multiplied by 100 to achieve a negative control normalized value for each well/siRNA. This normalized value was then used to generate a robust z-score by first taking the log of each value and then by subtracting the median and dividing by the […].
In general terms: TR-FRET usually uses a lanthanide donor and a delayed reading to cut background.
Turning to GGACUUCGACAAACUGAAGTT against Zfp532, the z-score was 0.547.

In the case of GCUGAGAGUAUCCUUAUUCTT against Fhdc1, the z-score is 0.374.

Turning to GCCAGACAAGCCUCAUUGATT against Ncapd2, the z-score was -2.2 (active).

For the sequence GGGAAGGAUUUUUGAUGAUTT against Arfgap1, the z-score was 1.33.

For GGAAUCAUAUCAGAAACUATT against Pde4b, the z-score was -0.475.

Take GGCGCAAAUACUUCUUCAUTT against Nrg1: the z-score is 0.533.

In the case of “GGAACUAUCCAGUAGGUAGTT against Mill2”, the z-score was 0.846.

GGAAAGUUGGACCUUCUGATT against Adamts6: the z-score was 2.35 (active).

Take GCAUGGGCAUAACCGAAAGTT against Rex2: the z-score was -0.332.

As to GCCAGGAGUCCUUUAGGAATT against Tmem159, the z-score is -0.184.

On to GGGAAGAAGACUGACAAGCTT against Lars, for which the z-score was 2.03 (active).

As for GGACGAUAGGACCCAAAGGTT against Sh3tc1, the z-score was 0.668.

For the sequence GCCUCCUGAAUGAUGACAUTT against Klk1b24, the z-score was -0.97.

On to CCUCAAAUGGCCACACACUTT against Kcnj11, for which the z-score is -1.27.

“GGAUGAGGACAAGUGCUCUTT against Agpat4”: the z-score was -3.47 (active).

In the case of GCACAUACAGCUUAACAAATT against Nktr, the z-score is 1.27.

In the case of GCAGUUGAUGAUAAUGUGATT against Pot1b, the z-score was -0.0269.

In the case of GCAUCCUUCUGAGUUGAUGTT against Tollip, the z-score was -1.02.

With GGCUUACAAUGUGAUUUACTT against Cd7, the z-score is 1.92.

For GGCGGUUUUAGUGAAUAACTT against Golm1, the z-score is 2.17 (active).

For the sequence GGCAACUGUUUCUGCUCCGTT against Ap4e1, the z-score was -0.746.

Consider GGAAAUUACUUUGAUACUCTT against Rfx3, for which the z-score is 1.5.

Regarding GGUCUGCUAUGAAAUUAUGTT against Tmem14c, the z-score was -0.537.

Turning to GGUUGAGUGUUUGAAGUCATT against Slc38a11, the z-score is -1.9.

As to CCAGGAACAGCUAUCGGAUTT against Homer2, the z-score is -0.271.

For the sequence GGGCAACAUUUUUCAGUGCTT against Prox1, the z-score is 0.722.

For GGCUGGACAGGAUUAUCCATT against Tmem185b, the z-score was -0.904.

As to GGAAAGUUAAUGCACAUUUTT against Hmg20a, the z-score was -1.68.

As for GGUUUGAGAGUGGUAAUCUTT against Agbl3, the z-score was 2.17 (active).

For the sequence GGAACUCACGCACAUAUUUTT against Net1, the z-score was -0.483.

Consider GCAUUUAGGUCUGAUAAAGTT against Gpr61, for which the z-score was 0.00391.

Regarding GCAACUGGCUGAACUCUCATT against Gsdmc2, the z-score is 3.91 (active).

On to GGUGAUGACGAAGGAAUCCTT against Zfpm2, for which the z-score was -1.51.

Regarding GCUAAGUACGUUCAUGGCATT against Gba, the z-score was 0.571.

Take GGCAUCUUUUGAAACAAUATT against Ubxn8: the z-score was -1.04.

For the sequence GCAGUUGCGUUCUAUUGAATT against Ccdc86, the z-score was 0.179.

As for GGUCACCUUAACCGAGAAGTT against Phkg1, the z-score was 0.19.

As for GCUGGCUAUACUUUACAACTT against Prkg1, the z-score is 2.11 (active).

For GGUCAACCUCAAAGUCUUUTT against Il17a, the z-score was 0.581.

As to GGUGAAGUUACAGUCAAAUTT against Nolc1, the z-score is 2.54 (active).

For the sequence UCAUUGAGAAAGGAGAAGATT against Cox17, the z-score was -0.547.

On to GCUGGGAGUAAAAUUGACUTT against Cenpj, for which the z-score was -0.65.

Turning to GCUUCAGGUCAGUCUCUUCTT against Olfr1042, the z-score is 0.969.

Consider GGCCAGAGCAUUUUCUUCATT against Pif1, for which the z-score is 0.72.

As for GGUCACAUCGUCCUUACAGTT against Rps6ka4, the z-score is -2.05 (active).

In the case of “CGAGAUGAAAUAUACAGAUTT against Trat1”, the z-score is 1.12.

For the sequence CCCUUUCGAGGUGGUAAAATT against Slc25a21, the z-score is 0.11.

In the case of GCUAGGAUUUCAGCAUAUATT against Adra1a, the z-score was 0.29.

For the sequence ACUAGACUGAACUACCUGATT against Aim2, the z-score was 0.137.

For GGAAUUUCAAAGAGACAAATT against Cyfip1, the z-score is -0.423.

As to GGAUCACAGUCUCUUCGGUTT against Fgf20, the z-score is 0.473.

Consider GGAAUACAAACUGCUGUACTT against Urgcp, for which the z-score is 0.138.

Take GGUUGAAGCAGAAGAUAAUTT against Asnsd1: the z-score is -2.2 (active).

Take GGGUCCAAUAAACAUGUCUTT against B3galt4: the z-score was 0.234.

For the sequence GGUGGUUGUUAUUGAAAAGTT against Mical3, the z-score was 1.34.

For the sequence GGACGAGAUGAACAGCCUCTT against Chkb, the z-score is 0.0671.

As to GCAGGACUUACAUGAGAAUTT against Fam13c, the z-score was 0.534.

For the sequence GCCGAACUUCGGAAUUCUGTT against Nf1, the z-score was 2.08 (active).

For the sequence GUCUUCCCUCAUCCUUUGATT against Cox8a, the z-score was 0.902.

In the case of CGGCAAUUUGAGUUGAAAATT against Ppp1r2-ps9, the z-score is -0.571.

With GGAUGACUGUAAGUUACGGTT against Mast2, the z-score is -0.229.

For CCUCAUCGAAUUCGAUACCTT against Arrb2, the z-score is -0.181.

As for “GCCUGGAAUGCAGAAUCGATT against Vwa2”, the z-score was -0.0276.

Consider GGUAGAAGAAUUGUUUGUGTT against Tcp11l1, for which the z-score was 0.967.

Turning to CCCUUCUCCACCUGAGAGUTT against Orm3, the z-score was -2.25 (active).

GGUUCUGAACACAUUUCCATT against Cyp2d13: the z-score was -1.07.

Consider GCGCAAACUUUAAUAACACTT against Zkscan1, for which the z-score is 0.604.

For GGGAGGAAGUGGAAGUUCUTT against Tsc22d1, the z-score was 0.488.

GGGAGUCCUGAAGGACUACTT against Lgmn: the z-score is -0.0947.

Take CGACUACCUGGAUAUCUACTT against Efna2: the z-score was -0.292.

GUGUCCAGUCCUAAAACGATT against Trib3: the z-score was 1.66.

Turning to GGCACUCCUGAUGUUCUCUTT against Cyb561d2, the z-score is -2.96 (active).

CCUAUGGUGCUCUUAUAAATT against Dpp6: the z-score is -0.178.

Consider CGAAGAUAAUUAUGGAGCCTT against Fat4, for which the z-score was 0.548.

For the sequence GGCCAUCAUUGUCACCGUGTT against Adra2a, the z-score is 0.955.

For the sequence GCGACUAGUAGUGCAUGAATT against Wdr13, the z-score is -0.434.

As to GGAAGAGGUUCAGAACAGATT against Spaca1, the z-score is 1.19.

Take GCUGGUCUUUCAAGUCAAGTT against Stat5b: the z-score is 2.62 (active).

GCUUGAUGGUAAAAAGGUUTT against Atl1: the z-score is -1.18.

In the case of GGCCAAGAAGACAAGAAAATT against Ddx54, the z-score was 0.502.

Turning to GGACCUAUGCAGCACUAAATT against Ppp1r11, the z-score is 1.73.

Take GGCAGAGCUCAAAAAGAAATT against Ankrd1: the z-score is -1.94.

For GGAACAGAUCUCUGAUAUATT against Sub1, the z-score was 0.564.

For the sequence GGCUGCCAAGAAAAUCUAUTT against Rab14, the z-score was 0.363.

As to CGACAAACUACAUAGCAGATT against Brms1, the z-score is 0.823.

With GGGAACAAGUUGAGCUACUTT against Ebp, the z-score is -0.0574.

With GGUUGAAGGCCAAUUCAAATT against Lrrc10, the z-score was 2.94 (active).

GCAGUCGAUGUCAAGGUUATT against Plekhf2: the z-score was 0.473.

Regarding GCAUGUUGUCGACACAUGCTT against Bcl6, the z-score is 2.39 (active).

For the sequence GGGCUAGCCUAGAUAAAAATT against Sltm, the z-score is -1.38.

In the case of GGAAGCUGAAGGUUUGCCATT against Wipi2, the z-score was -0.529.

Consider GGCAGAGAGUCUACAUAUGTT against Bcar3, for which the z-score was -0.272.

For CCUAAGAUGAUCGUAGGCUTT against Olfr1221, the z-score was -0.643.

On to GGUUGUGAUCAAUUAUUCATT against Evl, for which the z-score is 1.27.

Regarding GGGCUAAAGUUGAUAAUAATT against Psmc3, the z-score was -2.02 (active).

Consider GGACAGACCACACUUCAUGTT against Foxp3, for which the z-score is -0.494.

Regarding GCCAUGAUGACUAACCUUATT against Dbpht2, the z-score is -1.27.

In the case of GGAUAAUGUGAAGUUCAAGTT against Rpl38, the z-score is 0.493.

Consider GGAAAGAUUCCGAACAAUUTT against Rab8b, for which the z-score is 2.12 (active).

In the case of CCUGAAAGAUAACAAGUGGTT against Rnls, the z-score was 0.0112.

In the case of GGAUGAAGACCUUGAACGGTT against Slc28a3, the z-score was 1.48.

Turning to GGAACAAGGAAGUUAAGGATT against Olfr1044, the z-score is 0.251.

CGGGCUGGAAGAAAUCUCUTT against Rhox3a: the z-score is 0.771.

In the case of GAAAUUAGAACAACUUUGGTT against 3830403N18Rik, the z-score was 0.442.

Regarding GCUAGGGAUUUACCUCUUCTT against Gpr65, the z-score was 0.743.

As to GGCUAUAGCAGCACAUUGGTT against Ylpm1, the z-score is 2.57 (active).

Turning to GGACUUCUCCAUCCUGCUUTT against Alg1, the z-score is -0.542.
